This is a sample that favours compounds with a hit; in the whole collection about 2.4% have one here.
D2 PAM-1: potentiates the human D2 dopamine receptor allosterically; P14416; DiscoveRx D2 beta-arrestin cells, luminescence, 90 min; 100% = 57 uM dopamine signal; potentiation, % (no concentration beside the values); 0.23% of 360,000 active; AID 624464; in the data active = potentiation above about 50%; inconclusive = mostly about 30% to 49%
Target sequence (P14416 whole entry, looked up): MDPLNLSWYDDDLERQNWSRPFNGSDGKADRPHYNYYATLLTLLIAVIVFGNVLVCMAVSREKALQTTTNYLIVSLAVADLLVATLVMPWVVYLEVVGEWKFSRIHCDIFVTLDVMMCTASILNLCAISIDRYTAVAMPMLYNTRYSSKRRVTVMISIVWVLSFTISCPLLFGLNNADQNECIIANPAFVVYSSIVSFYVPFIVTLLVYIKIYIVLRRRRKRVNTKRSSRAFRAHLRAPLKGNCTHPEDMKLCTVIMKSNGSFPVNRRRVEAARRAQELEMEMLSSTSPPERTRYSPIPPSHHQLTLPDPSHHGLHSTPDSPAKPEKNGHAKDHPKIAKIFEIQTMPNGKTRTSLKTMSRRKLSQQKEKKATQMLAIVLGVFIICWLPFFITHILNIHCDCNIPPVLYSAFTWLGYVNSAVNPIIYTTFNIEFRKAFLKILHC
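PathHunter D2 cells, attached overnight at 37 deg C, received compound in DMSO plus dopamine at EC20 (50 nM final) for 90 min at 37 deg C. Beta-arrestin recruitment was read as luminescence after 1 h with detection reagent at ambient temperature.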
D2 antag: D2 dopamine receptor (human) antagonism. AID 485344. inhibition, % at 10 µM. 2% of 340,000 active. P14416. HEK293 TREx D2 cells, calcium flux, dopamine EC80; in the data active = inhibition above about 30%; inactive = below that, where a call was filed
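Inhibition of EC80 dopamine-driven calcium flux, recorded kinetically, defines activity here; cells are a tetracycline-induced HEK293 T-REx line expressing force-coupled D2.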
D2 ag-1: agonists of human D2 dopamine receptor. P14416. HEK293 T-REx D2 cells, calcium flux agonist mode. activation, % at 2 µM. 0.53% of 340,000 active;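 active = activation over 3 SD above normal in the single-dose calcium agonist read, cut at about 30% in these data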
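Tetracycline-induced HEK293 Trex cells with D2 receptor force-coupled to calcium signaling, plated overnight at 30 C and loaded with no-wash calcium dye. Calcium flux read kinetically for 180 s after compound addition; responses flag agonists.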
B2AR arrestin: recruits beta-arrestin to the human beta2-adrenergic receptor | P07550 | beta-arrestin recruitment to beta2AR, cell-based reporter | Potency, µM (series often up to 46.1 µM), most hits filed as activators | 0.02% of 330,000 active; active = well fitted activation curve with a large enough effect; inconclusive = small, poorly fitted or top-dose-only effect; note: nearly all actives have a fitted effect of over 65% in size
D2 PAM-2: D2 dopamine receptor (human) potentiation | potentiation, % at 10 µM | 0.34% of 340,000 active | P14416 | HEK293 T-REx D2, calcium flux, EC20 dopamine potentiation;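 active = potentiation over 3 SD above the plate norm, cut at about 30% in these data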
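Potentiation of an EC20 dopamine calcium response measured kinetically over 180 s, after a preceding 180 s compound-only read flagging agonists. Cells: inducible Hek293 Trex D2 line, 4000/well, cultured overnight at 30 C before dye loading.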
D2 ag-2: agonists of human D2 dopamine receptor (beta-arrestin) | 0.084% of 360,000 active | activation, % (concentration not given with the values) | AID 624465 | DiscoveRx PathHunter D2 beta-arrestin, luminescence, 90 min; 100% = 57 uM dopamine signal | P14416; in the data active = activation above about 40%; inconclusive = between about 15% and that limit
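Agonist mode: compounds alone added to overnight-plated D2 PathHunter cells for 90 min at 37 C, with 57 uM final dopamine (EC100) defining full response. Beta-arrestin recruitment detected by chemiluminescent reagent, read after 1 h at ambient temperature.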
Large screens that a line does not name were inactive.

CCN1CCN(C(=O)CS(=O)Cc2nc(-c3ccc(OC)cc3)oc2C)CC1 (stereo not drawn)	D2 antag 40
N#CC1=C(N)Oc2n[nH]c(-c3ccccc3)c2C1c1cccnc1 (stereo not drawn)	none
O=C1C2C3CCC(O3)C2C(=O)N1c1cc(OCC(F)F)cc([N+](=O)[O-])c1 (stereo not drawn)	D2 antag 35
CN1CCc2c(sc(N)c2C(N)=O)C1	none
Cc1ccc(OCCOCCN2CCCCC2)c([N+](=O)[O-])c1	none
CN(C)C(=O)/C(=C\c1ccncc1)NC(=O)c1ccccc1	D2 antag 39.2
Cc1cccc(OCCN2CCOCC2)c1C	D2 antag 41
COc1c(Br)cc(Br)cc1/C=N/NC(=O)c1cccnc1	D2 antag 90
COC(=O)C1=C(C(=O)OC)C(C(=O)OC)C(C(=O)OC)C(C(=O)OC)(C(=O)OC)C(C(=O)OC)=C1C(=O)OC (stereo not drawn)	none (no result: D2 antag, D2 ag-1, B2AR arrestin, D2 PAM-2)
CCn1cc(C(=O)NCCCN(C)c2ccccc2)c(=O)c2cc(S(=O)(=O)N(C)C)ccc21	D2 ag-1 43, D2 PAM-2 54
COc1ccc(C(=O)NC(=S)Nc2ccccc2N2CCOCC2)cc1[N+](=O)[O-]	D2 antag 39
COc1cc(OC)cc(C(=O)NC2CC3CCC(C2)N3Cc2ccco2)c1 (stereo not drawn)	D2 antag 48
COc1ccc(CN2CCC(C(=O)c3ccc(F)cc3)CC2)cc1	D2 antag 78
Clc1ncccc1-c1nc2ccccc2s1	D2 PAM-2 66
CCCCCn1c(CNC(=O)CCC)nc2ccccc21	none
CC[C@@H](C(=O)[C@@H](C)[C@@H](O)[C@H](C)CCc1ccc(C)c(O)c1C(=O)O)[C@H]1O[C@](CC)([C@H]2CC[C@](O)(CC)[C@H](C)O2)C[C@@H]1C	D2 PAM-1 inconclusive, D2 antag 49, D2 ag-2 inconclusive
COc1ccc(C[C@H]2CN3C(=NC[C@@H]3Cc3ccccc3)N2CCNC(=O)c2ccc(C)c(Br)c2)cc1	none
O=C(NC1CCNCC1)C1CCCCC1	none
CC(=O)c1ccc(-c2ccc(C(=O)N(C)Cc3nc4ccccc4c(=O)[nH]3)o2)cc1	none
O=C(Nc1ccccc1)N1CCCc2ccccc21	D2 PAM-2 47
FC(F)(F)c1ccc(-c2nc(=S)[nH][nH]2)cc1	none
Cc1ccc2ncccc2c1	none
O=C(CC1COc2ccccc2O1)NCc1ccccc1 (stereo not drawn)	none
Cc1cc(N2CCCC2)nc(N2C3CCC2CC(O)(c2ccc(F)cc2)C3)n1 (stereo not drawn)	D2 antag 42 (no result: D2 PAM-1, D2 ag-2)
COc1ccc(NC(=O)C/C(C)=N/NC(=O)c2cnccn2)c(OC)c1	none (no result: D2 antag, D2 ag-1, D2 PAM-2)
Cc1ccc(N2CCN(CCCCN3C(=O)C4CCCN4C3=O)CC2)cc1 (stereo not drawn)	none (no result: D2 antag, D2 ag-1)
COc1ccc(NC(=O)Nc2cccc(Cl)c2Cl)c(OC)n1	none
COc1ccc(-n2c(O)c(/C=N/NS(=O)(=O)c3ccc(C)cc3)c3ccccc3c2=O)cc1OC	none
CCn1ncc(/C=C2/SC(=S)NC2=O)c1C	D2 ag-1 33
CCCN(CC(=O)Nc1cc(Cl)ccc1Cl)C(=O)c1ccc(N2CCCC2=O)cc1	none
COc1ccc(NC(=S)N2CCN(C(=O)c3ccco3)CC2)c(OC)c1	none
Cc1cc(C)n2nc(C(=O)Nc3cc(S(=O)(=O)N4CCCCC4)ccc3C)nc2n1	none (no result: D2 antag, D2 ag-1, D2 PAM-2)
COc1ccc(-n2nc(C(=O)NCC(=O)NCCc3ccc(OC)c(OC)c3)c3ccccc3c2=O)cc1Cl	D2 PAM-2 55, D2 ag-2 inconclusive

Source: PubChem BioAssay
